Screens: PubChem BioAssay, National Center for Advancing Translational Sciences (NCATS)
HT1080NT lethal: kills 2HG-producing HT-1080-NT fibrosarcoma cells; AID 686970; hit rate 1.6% among 360,000; HT-1080-NT fibrosarcoma viability, CellTiter-Glo ATP luminescence, 48 h; Potency, µM (series often up to 46.1 µM), without a hit: at the top dose activity, negative = less viability, most hits filed as cytotoxic;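 note: NT is the 2HG producing partner of a matched IDH1 knockdown line; potency is the fitted concentration of half-maximal effect; 0% = DMSO-treated cells and -100% = media-only wells without cells; nearly all actives have a fitted effect of over 55% in size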
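Read-out is CellTiter-Glo luminescence after 10 minutes at room temperature, following 48 hours' compound treatment of HT-1080-NT cells (750 cells/well, RPMI, 5% FBS, 37 degrees C).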
DT40 TDP1 no CPT: qHTS for Inhibitors of human tyrosyl-DNA phosphodiesterase 1 (TDP1): qHTS in cells in absence of CPT | DT40 Tdp1-/- hTDP1 cells, no CPT, ATP luminescence, 48 h | hit rate 15% among 420,000 | AID 686978, 2013 | Potency, µM (titrated, usually from 46.2 µM), inactives show top-dose activity change, negative = growth inhibition, usual class: inhibitors; note: potency is the fitted concentration of half-maximal effect; nearly all actives have a fitted effect of over 55% in size
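Cells were dispensed at 400 per well, compounds added by pin tool, plates incubated ≥48 hr at 37 °C, then CellTiter-Glo added for 30 min at room temperature before luminescence reading. Line: DT40 Tdp1-/- complemented with hTDP1; camptothecin omitted.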
DT40 TDP1 CPT: growth inhibition of DT40 Tdp1-/-;hTDP1 cells with camptothecin (screen for TDP1 inhibitors); hit rate 12% among 420,000; AID 686979; Potency, µM (series often up to 46.2 µM), inactives show top-dose activity change, negative = growth inhibition, most hits filed as inhibitors; chicken DT40 Tdp1-/-;hTDP1 cells + 20 nM CPT, ATP luminescence, 48 h; note: potency is the fitted concentration of half-maximal effect; nearly all actives have a fitted effect of over 55% in size
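Cell growth measured by CellTiter-Glo luminescence after a minimum 48 h, 37 C compound exposure with 20 nM CPT in Tdp1-knockout DT40 cells stably expressing hTDP1, seeded 400/well; qHTS titration format.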
IL1B secr inh: inhibitors of inflammasome signaling (IL-1 beta secretion). hit rate 4.7% among 360,000. THP-1 LPS/ATP IL-1B secretion, AlphaLISA, 16 h; active compounds read low. activity change, % at 57.5 µM; in the data active = activity change below about -50%; inconclusive = mostly about -30% to -49%
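THP-1 cells pretreated 1 hr with compounds (up to 57.5 uM final), then stimulated with LPS (250 ng/mL final) plus ATP (1.25 mM final); secreted IL-1B measured by AlphaLISA after 16 hr, decreased signal indicating inhibition.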
HT1080 IDH1KD tx: kills HT-1080 cells with IDH1 knockdown. HT-1080 IDH1 knockdown viability, ATP luminescence, 48 h. Potency, µM (series often up to 46.1 µM), for inactives: at the top dose activity, negative = toxicity, most hits filed as cytotoxic. hit rate 2% among 360,000. AID 686971;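 note: potency is the fitted concentration of half-maximal effect; 0% = DMSO wells and -100% = cell-free medium wells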
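After a 2 h attachment period, IDH1KD HT-1080 cells took pin-transferred compound for 48 h at 37 °C; ATP-based luminescence after 10 min room-temperature reagent incubation reported viability.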
ELG1 repair inh: blocks ELG1-dependent DNA repair in HEK293T cells | HEK293T ELG1-luciferase reporter, luminescence, 16 h; DNA damage induced by 5-fluorouridine | Potency, µM (titrated, usually from 46.1 µM), for inactives: at the highest dose activity change, negative = inhibition, most hits filed as inhibitors | hit rate 2.3% among 330,000; note: potency is the fitted concentration of half-maximal effect; nearly all actives have a fitted effect of over 55% in size
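DMSO vehicle served as the neutral condition. Each well held 2,000 cells given 5-fluorouridine plus compound; after 16 hr at 37 °C/5% CO2, ONE-Glo was added and luciferase measured 30 min later.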
Starred values were filed as active, the others as inactive; [ ] = remark or other dose. A selection: hits, their analogues and other compounds. The true share with any hit is near 19%. Unless noted, calls come from the whole dose curve; as a rule, active = well fitted curve in the direction sought with a large enough effect; inconclusive = small, poorly fitted or top-dose-only effect, or another doubt; inactive = no such curve, though single readings can be large; an effect the other way counts as inactive or inconclusive. Unless noted, % is set by controls: 0 for no effect and ±100 for the full control effect.

CC1CCN(C(=O)c2ccccc2NC(=O)c2nsc3ccccc23)CC1 was read as DT40 TDP1 no CPT -24% and DT40 TDP1 CPT -20%.
`c1ccc(C(c2ccccc2)N2CCN(c3nc4ccccc4n4cnnc34)CC2)cc1` gave HT1080NT lethal 0%, DT40 TDP1 no CPT 3.7µM*, DT40 TDP1 CPT inconclusive, IL1B secr inh 36, HT1080 IDH1KD tx -3% and ELG1 repair inh inconclusive.
`COc1cccc(-n2cnnn2)c1` gave HT1080NT lethal 3%, DT40 TDP1 no CPT 3%, DT40 TDP1 CPT -6%, IL1B secr inh 39 and HT1080 IDH1KD tx 8%.
Screening CN(Cc1ccccc1)C(=O)c1[nH]cnc1C(=O)NC1CCN(C(=O)OC(C)(C)C)CC1 returned HT1080NT lethal 0%, DT40 TDP1 no CPT inconclusive, DT40 TDP1 CPT 21µM*, IL1B secr inh 15, HT1080 IDH1KD tx 2% and ELG1 repair inh inconclusive.
`Nc1nc(NCc2ccccc2Cl)c2[nH]cnc2n1` gave DT40 TDP1 no CPT inconclusive and DT40 TDP1 CPT 8%.
`COCC(=O)N1CCC[C@@]2(CCN(Cc3ccccc3)C2)C1` gave DT40 TDP1 no CPT -6% and DT40 TDP1 CPT -9%.
CC1=C(C(=O)NCc2cccc(F)c2)C2(CCCCC2)OC1=O was read as DT40 TDP1 no CPT -14% and DT40 TDP1 CPT -25%.
Cc1cccc(N2C(=O)CS(=O)(=O)C23C(=O)N(Cc2c(F)cccc2Cl)c2ccccc23)c1 (stereo not drawn) was read as DT40 TDP1 no CPT 23µM* and DT40 TDP1 CPT 21µM*.
For CN1CCN(c2cc(N3CCc4ccccc4C3)c(F)cc2[N+](=O)[O-])CC1 the results were HT1080NT lethal -2%, DT40 TDP1 no CPT 21µM*, DT40 TDP1 CPT 16µM*, IL1B secr inh -51*, HT1080 IDH1KD tx -25% and ELG1 repair inh 1%.
For COCCn1c(=O)[nH]c2cc(C(=O)N3CCN(c4cccc(C)c4C)CC3)ccc2c1=O the results were HT1080NT lethal -1%, DT40 TDP1 no CPT 21µM*, DT40 TDP1 CPT 15µM*, IL1B secr inh -27, HT1080 IDH1KD tx -1% and ELG1 repair inh -11%.
For COc1ccc(CNC(=O)Cn2nc(C)c3c(C)n(-c4ccccc4)nc3c2=O)cc1OC the results were DT40 TDP1 no CPT -23% and DT40 TDP1 CPT -18%.
For COCCNc1nc(NCCN2CCNC2=O)c2sc(-c3ccccc3)cc2n1 the results were HT1080NT lethal inconclusive, DT40 TDP1 no CPT 21µM*, DT40 TDP1 CPT 26µM* and HT1080 IDH1KD tx 12%.
Screening Cc1ccc(C(=O)Nc2cccc(-c3nc(CNC(=O)c4ccc(F)cc4Cl)c(C)o3)c2)s1 returned DT40 TDP1 no CPT 0% and DT40 TDP1 CPT 10%[9.04 µM].
For O=C(COc1ccc2ccccc2c1)NNC(=O)Cc1ccccc1 the results were HT1080NT lethal 26%, DT40 TDP1 no CPT -3%, DT40 TDP1 CPT -17%, IL1B secr inh 9, HT1080 IDH1KD tx 18% and ELG1 repair inh 2%.
For COc1cccc(C(=O)N(Cc2sccc2C)C2CCS(=O)(=O)C2)c1 (stereo not drawn) the results were DT40 TDP1 no CPT -5% and DT40 TDP1 CPT 8%.
